High-throughput results: PubChem, several laboratories
ADAM10 inh – human ADAM10 inhibitors, primary screen, biochemical, QFRET, HTS; inhibition, % at 7 µM; Disintegrin and metalloproteinase domain-containing protein 10 (Homo sapiens), O14672; 370,000 tested, 0.62% active; recombinant ADAM10, EDANS/DABCYL FRET peptide cleavage, 3 h;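 active = inhibition above a per-campaign cutoff equal to the mean of compounds falling between control-based bounds plus 3 SD, cut at about 20% in these data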;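 also: 0% = DMSO wells while the 100% control is not disclosed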
FGF22 binding – binders of human FGF22 protein, primary screen, FGF22 synaptogenesis inhibitor project, biophysical, thermal shift, single point | recombinant FGF22 thermal shift, SYPRO orange fluorescence; percent of sucrose octasulfate shift, DMSO zero | activity (Tm shift, normalised), % at 9.99 µM | 340,000 tested, 1.5% active | AID 651658, 2012;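 active = mean Tm shift, scaled 0 neutral to 100 positive control, at about 1.3% or above, every replicate too, limit read from the data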
Target sequence (Q9HCT0 whole entry, looked up): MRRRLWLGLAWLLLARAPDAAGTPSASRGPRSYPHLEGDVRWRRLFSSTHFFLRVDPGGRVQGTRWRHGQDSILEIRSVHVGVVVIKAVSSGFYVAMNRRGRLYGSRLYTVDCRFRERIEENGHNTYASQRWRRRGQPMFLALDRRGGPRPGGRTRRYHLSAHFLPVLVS
ADAM17 inh – ADAM17 inhibitors, primary screen, biochemical, QFRET. Disintegrin and metalloproteinase domain-containing protein 17 (Homo sapiens), P78536. recombinant ADAM17, EDANS/DABCYL FRET peptide cleavage. inhibition, % at 6.95 µM. 370,000 tested, 0.83% active. AID 720648, 2013;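 active = inhibition above the mean of compounds lying between control limits plus 3 SD, set per campaign, cut at about 8.5% in these data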;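 also: 0% = DMSO-only wells as the low control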
KLK7 zymogen act – proKLK7 zymogen activators, primary screen, biochemical, fluorescence intensity; Kallikrein-7 (Homo sapiens), P49862; purified proKLK7, EDANS-DABCYL substrate fluorescence; 100% is mature enzyme control, 0% vehicle; activation, % at 7 µM; 370,000 tested, 0.9% active;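 active = activation above the mean of all tested compounds plus 3 SD, computed per campaign excluding outliers beyond control limits, cut at about 13% in these data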
Target sequence (P49862 whole entry, looked up): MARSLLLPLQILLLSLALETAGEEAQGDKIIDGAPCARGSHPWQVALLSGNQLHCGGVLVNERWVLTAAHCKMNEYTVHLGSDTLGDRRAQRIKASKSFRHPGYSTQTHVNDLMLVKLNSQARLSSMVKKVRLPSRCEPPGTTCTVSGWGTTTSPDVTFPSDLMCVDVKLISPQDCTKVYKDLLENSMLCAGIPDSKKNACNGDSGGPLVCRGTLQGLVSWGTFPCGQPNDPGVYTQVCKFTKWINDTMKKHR
rRNA inh HTS – reduced GFP signal of wild-type E. coli, primary screen, bacterial rRNA inhibitor project, GFP/RFP fluorescence, OD600, single point; 350,000 tested, 1.6% active; E. coli WT GFP vs humanized-ribosome RFP mutants, 24 h; stronger effect = lower value; DMSO median 0, no signal -100; AID 720706, 2013; GFP signal change (wild-type ribosome), % (test concentration not listed);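 active = significant combined selectivity score with lowered wild-type GFP, culture density cut under 30%, mutant RFP and density less affected; inactive = any of these conditions unmet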
* hit, by the source's call; . = no result shown. Sampled rows, rich in hits. Any-hit rate of the full collection: about 3.8%.

SMILES	ADAM10 inh	FGF22 binding	ADAM17 inh	KLK7 zymogen act	rRNA inh HTS
O=C(Nc1ccccc1)c1cc([N+](=O)[O-])ccc1N1CCCCC1	4.7	-0.3	1.5	0.9	-14.8
COc1ccc(-c2noc(CCC(=O)N3CCN(c4cccc(C(F)(F)F)c4)CC3)n2)cc1	3.2	.	-0.5	-0.4	.
Cc1ccccc1-c1ccc([C@@H]2[C@@H](CO)N3CCCCN(S(C)(=O)=O)C[C@@H]23)cc1	.	0.0	.	.	2.6
Cc1cc(C)nc(N/N=C/c2ccccc2Cl)n1	5.9	-0.1	-0.7	0.5	13.9
O=C(CCn1c(=O)oc2ccccc21)N(Cc1ccccc1)c1ccccc1	-4.0	0.1	1.9	0.7	-23.2
COc1ccc(C(=O)NCC(=O)N2CCCC(C)C2)cc1OC (centres undefined)	0.3	43.1*	0.1	0.3	9.9
CN1c2ccc(-c3cccc(C#N)c3)cc2[C@@H]2[C@@H](CCN2S(=O)(=O)c2ccccc2)[C@@H]1CO	.	-0.2	.	.	-7.4
COc1cc(OC)c(OC)cc1/C=C1\CC(C)C/C(=C\c2cc(OC)c(OC)cc2OC)C1=O (centres undefined)	-122.9	0.2	-32.5	-0.3	-22.3*
C[C@@H](NC(=O)C[C@@H]1C[C@@H]2c3cc(NC(=O)NC4CCCC4)ccc3O[C@@H]2[C@H](CO)O1)c1ccccc1	.	.	.	.	-3.7
CCOC(=O)c1cc2sccc2n1Cc1ccccc1	9.3	.	-2.7	-0.2	.
COc1ccc(S(=O)(=O)CC(=O)c2cc3cc(Br)ccc3oc2=O)cc1	-9.9	-0.1	3.9	-0.6	-21.9*
Cc1ccccc1OCc1nc(-c2cccnc2)no1	-2.1	46.0*	-3.9	-0.6	-11.3
Cc1ccc(S(=O)(=O)N2CCN(C(=O)COC(=O)COc3ccc(Br)cc3)CC2)c(C)c1	-2.5	0.1	1.7	-1.1	14.9
CCOC(=O)c1sc(=S)n(C)c1NC(=O)c1ccc(OC)cc1	-2.0	-0.2	-4.3	-0.2	-21.0*
COc1ccccc1N1CCN(C(=O)c2ccc3noc(-c4ccccc4)c3c2)CC1	-1.8	0.3	-0.4	1.0	-13.5*
COc1ccc(Oc2ccc(/C=N/NC(=O)c3cccnc3)cc2[N+](=O)[O-])cc1	7.0	43.0*	5.7	-0.3	-14.6
CC(C)(CO)NCc1ccc(Br)cc1	-5.9	42.9*	-2.8	0.0	19.4
COc1ccc2nc(NC(=O)Nc3cccc4ccccc34)sc2c1	-24.3	.	-11.2	-1.9	-23.2*
Cc1cccc(C)c1NC(=O)C1(C)CSCC(=O)N1CC(C)C (centres undefined)	-5.3	0.0	-2.1	0.9	-0.9
CSc1ccc(CNc2nnnn2C)cc1	5.0	42.9*	-0.5	0.2	-2.8
O=C(COC(=O)C1CCN(S(=O)(=O)c2ccc3c(c2)OCCO3)CC1)NC1CCCCC1	1.6	-0.4	-2.3	0.2	1.8
CC1=NC(=O)C(N=Nc2cccc(C(=O)O)c2)N1c1ccccc1 (centres undefined)	-13.6	-0.4	-3.0	0.4	-30.8*
Cc1cc(NC(=O)c2ccc([N+](=O)[O-])o2)ccc1NC(=O)c1ccco1	4.0	0.0	0.5	0.3	.
C[C@@H]1CN([C@H](C)CO)C(=O)c2cc(N(C)C)ccc2O[C@@H](C)CCCCO[C@H]1CN(C)S(=O)(=O)c1ccccc1	.	-1.0	.	.	-5.8
CCc1cc(=O)oc2cc(C)c(CN3CCCC(C)C3)c(O)c12 (centres undefined)	-15.2	.	-8.6	-0.4	.
SMILES	ADAM10 inh	FGF22 binding	ADAM17 inh	KLK7 zymogen act	rRNA inh HTS
N#CCC(=O)Nc1ccc(C(=O)OCC(=O)c2c[nH]c3ccccc23)cc1	-3.5	-0.1	-6.2	-0.8	2.9
CCCNC(=O)C[C@H]1CC[C@@H]2[C@H](COc3ccc(NC(=O)CCC)cc3C(=O)N2C)O1	.	-0.3	.	.	0.7
CCOc1ccc(C(NC(=O)CC)c2c(O)ccc3ccccc23)cc1 (centres undefined)	-81.9	0.2	-18.9	-1.8	-25.5
COc1ccc(N/C(=N/c2nc(C)cc(C)n2)NC(=O)c2ccccc2)cc1	1.8	-0.1	-1.5	0.0	-19.8*
Cc1cc(Cl)n2ncc(-c3ccccc3)c2n1	9.0	-0.1	-5.8	0.3	-32.5*
Cc1ncc(CN2CCCC(C(=O)Nc3ccc(-c4cccc(F)c4)cc3)C2)s1 (centres undefined)	6.5	-0.2	5.6	0.6	-30.6*
COc1cc(O)ccc1/C=N/NC(=O)c1ccc([N+](=O)[O-])cc1	-1.1	0.2	2.4	-0.2	17.9
CC(NC(=O)c1ccccc1F)c1ccccc1 (centres undefined)	4.6	0.1	-0.2	0.2	7.0
CNCC(=O)Nc1ccc(Cl)c(C(F)(F)F)c1	0.4	42.9*	2.2	0.0	12.5
C[C@@H]1CCCCO[C@@H](CN(C)C)[C@H](C)CN([C@@H](C)CO)C(=O)c2cc(N(C)C)ccc2O1	.	.	.	.	3.5
O=C1CSC(c2ccccc2)N1Nc1nc(N2CCOCC2)nc(N2CCOCC2)n1 (centres undefined)	-1.7	43.4*	-0.1	0.4	9.3
Cc1cc(NCc2ccccn2)n2ncc(-c3ccccc3)c2n1	-30.2	0.0	-16.7	-3.6	-37.9*
CCn1c2ccccc2c2cc(NC(=O)c3ccco3)ccc21	-0.9	0.2	0.8	0.5	-34.5*
Cn1ccsc1=NC(=O)c1ccc(Cl)cc1	-3.1	0.1	-4.5	0.5	-27.1*
O=C(NC1CCS(=O)(=O)C1)c1cccc(S(=O)(=O)N2CCCCCC2)c1 (centres undefined)	-5.6	0.2	-1.4	-1.1	6.8
CO[C@@H]1CN(C)C(=O)c2ccc(NC(=O)CC(F)(F)F)cc2OC[C@H](C)N(C(=O)C2CCCCC2)C[C@H]1C	.	.	.	.	0.4
COc1ccccc1CC(NC(C)=O)C(=O)NC1CCN(C(=O)c2ccc([N+](=O)[O-])cc2)CC1 (centres undefined)	0.7	43.6*	-7.4	-0.1	2.6
CC(On1nnc2ccccc21)C(=O)N1CCN(Cc2ccccc2)CC1 (centres undefined)	11.8	43.5*	1.2	1.2	5.1
COc1ccc(S(=O)(=O)NNC(=S)NCCc2ccccc2)c(OC)c1	-13.0	0.0	-3.2	-0.7	-24.8*
C=CCN(C(=O)c1csnn1)C(C(=O)NC1CCCC1)c1c(F)cccc1Cl (centres undefined)	-1.8	-0.2	-2.3	-0.2	-20.9*
